Drawing on PubChem BioAssay (EPA / NIEHS), this text covers outcome and AC50 for nine compounds.

Records with an inconclusive call do not appear. Calls of active or inactive are those of the source. The calls were made as follows, unless noted: active = hit-call score of the fitted dose curve at least 0.9, where 1 is the maximum; inconclusive = response in the unintended direction; inactive = score below 0.9.

Assay [1] addresses Androgen receptor (Homo sapiens) (UniProt P10275). In words: ATG_AR_TRANS: Attagene TRANS-FACTORIAL HepG2 Assay for human Androgen Receptor (AR) (AID 2282973). Particulars: HepG2 Attagene TRANS-FACTORIAL AR reporter transcription. Summed up:
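HepG2 cells transiently transfected with AR-Gal4 chimera and GAL4-UAS reporter units; chemical exposure 24 h. Reporter mRNA quantified by RT-PCR with fluorescent labelling and capillary electrophoresis; gain-of-signal fitted against DMSO.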

Assay [2] in a line: Tanguay_ZF_120hpf_MUSC: Oregon State University Tanguay Lab 120 Hour Post-fertilization zebrafish Assay for Muscle Malformation (AID 2284401; active = hit-call score of the fitted dose curve at least 0.9, where 1 is the maximum; inactive = score below 0.9). Summed up: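 Dechorionated Tropical 5D wild-type zebrafish embryos exposed statically from 6 to 120 hpf at 28C, one per well, in 0.64% DMSO. Muscle malformation scored present/absent by brightfield microscopy at 120 hpf, fitted against DMSO.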

In assay [3] the target is Cytochrome P450 2C18 (Homo sapiens) (UniProt P33260). In words: NVS_ADME_hCYP2C18: NovaScreen (NVS) CYP450-related Enzyme Activity (ADME) Assay for human CYP2C18 (AID 2283103; active = hit-call score of the fitted dose curve at least 0.9, where 1 is the maximum; inactive = score below 0.9). In a few lines: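 Cell-free recombinant human CYP2C18 with fluorogenic substrate; fluorescence intensity read 0.5 h after dosing. Single-point screen at 10 uM in duplicate, then concentration-response up to 20 uM; loss of signal fitted against acetonitrile baseline.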
Chain of Cytochrome P450 2C18 (Homo sapiens) (P33260 whole entry, looked up): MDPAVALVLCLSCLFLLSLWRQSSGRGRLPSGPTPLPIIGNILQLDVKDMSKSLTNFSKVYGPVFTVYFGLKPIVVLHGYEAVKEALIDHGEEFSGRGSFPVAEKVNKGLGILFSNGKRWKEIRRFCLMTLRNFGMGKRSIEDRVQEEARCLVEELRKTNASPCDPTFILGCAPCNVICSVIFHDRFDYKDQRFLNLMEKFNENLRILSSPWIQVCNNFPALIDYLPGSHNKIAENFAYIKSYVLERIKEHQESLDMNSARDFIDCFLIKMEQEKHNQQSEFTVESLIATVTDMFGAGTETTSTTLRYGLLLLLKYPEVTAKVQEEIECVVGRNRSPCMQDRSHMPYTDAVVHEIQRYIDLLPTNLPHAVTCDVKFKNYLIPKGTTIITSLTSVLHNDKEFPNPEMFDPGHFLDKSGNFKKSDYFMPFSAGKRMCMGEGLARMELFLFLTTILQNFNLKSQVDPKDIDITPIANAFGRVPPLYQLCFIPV

Assay [4] concerns the target human CYP2C8, CYP2C8 (gene 1558) (UniProt P10632). The assay is described as follows: NVS_ADME_hCYP2C8: NovaScreen (NVS) CYP450-related Enzyme Activity (ADME) Assay for human CYP2C8 (AID 2283104; active = hit-call score of the fitted dose curve at least 0.9, where 1 is the maximum; inactive = score below 0.9). Summed up: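 Recombinant human CYP2C8 with fluorogenic substrate, 0.5 h, fluorescence intensity; signal loss fitted versus acetonitrile. Screened in duplicate at 10 uM, then actives run in concentration-response up to 20 uM.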

Assay [5] has as its target human CYP4F12, CYP4F12 (gene 66002) (UniProt Q9HCS2). The assay is described as follows: NVS_ADME_hCYP4F12: NovaScreen (NVS) CYP450-related Enzyme Activity (ADME) Assay for human CYP4F12 (AID 2283111). In a few lines: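 Cell-free fluorescence assay of recombinant human CYP4F12 activity on a specific substrate, read 0.5 h after dosing. Primary screen in duplicate at 10 uM, then concentration series for actives; loss of signal fitted against acetonitrile negative control.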

A further assay concerns rat CYP2B1, gene 24300. In words: NVS_ADME_rCYP2B1: NovaScreen (NVS) CYP450-related Enzyme Activity (ADME) Assay for rat CYP2B1 (AID 2283117). In a few lines:
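Recombinant rat CYP2B1 with fluorogenic substrate, read at 0.75 h. Primary screen in duplicate at 10 uM; compounds meeting threshold (e.g., 30% inhibition) re-run in concentration-response up to 20 uM. Fitted against acetonitrile control.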

For assay [6], the target named is rat CYP2C12, Cyp2c12 (gene 25011) (UniProt P11510). The assay is described as follows: NVS_ADME_rCYP2C12: NovaScreen (NVS) CYP450-related Enzyme Activity (ADME) Assay for rat CYP2C12 (AID 2283119). In a few lines:
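Cell-free recombinant rat CYP2C12 activity read by fluorescence 0.5 h after dosing; loss of signal versus acetonitrile control. Primary screen in duplicate at 10 uM; actives then run in concentration-response format.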

Assay [7] deals with rat CYP2D1, Cyp2d1 (gene 266684) (UniProt P10633). In words: NVS_ADME_rCYP2D1: NovaScreen (NVS) CYP450-related Enzyme Activity (ADME) Assay for rat CYP2D1 (AID 2283122). In a few lines: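 Cell-free fluorescence enzyme-activity assay on extracted rat CYP2D1 protein, read 0.75 h after dosing. Primary screen in duplicate at 10 uM; qualifying chemicals then run in concentration-response to 20 uM max, loss-of-signal versus acetonitrile baseline.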
Chain of rat CYP2D1, Cyp2d1 (gene 266684) (P10633 whole entry, looked up): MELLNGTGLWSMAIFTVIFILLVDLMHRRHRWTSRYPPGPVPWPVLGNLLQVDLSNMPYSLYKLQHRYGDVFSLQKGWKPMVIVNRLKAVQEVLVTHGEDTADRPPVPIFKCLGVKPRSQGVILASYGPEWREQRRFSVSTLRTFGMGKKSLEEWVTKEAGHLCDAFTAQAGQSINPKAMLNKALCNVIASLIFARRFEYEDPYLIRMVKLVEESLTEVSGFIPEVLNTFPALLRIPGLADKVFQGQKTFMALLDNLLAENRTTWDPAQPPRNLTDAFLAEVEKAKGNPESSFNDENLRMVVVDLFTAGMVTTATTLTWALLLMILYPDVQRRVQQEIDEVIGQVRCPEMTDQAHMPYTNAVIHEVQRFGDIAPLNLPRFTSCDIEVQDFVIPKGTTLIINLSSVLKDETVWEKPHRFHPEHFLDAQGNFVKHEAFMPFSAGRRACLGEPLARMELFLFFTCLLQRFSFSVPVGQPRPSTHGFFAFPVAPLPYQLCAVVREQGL

Assay [8] deals with human AMP-activated Protein Kinase, alpha 1 (AMPKa1), PRKAA1 (gene 5562) (UniProt Q13131). In words: NVS_ENZ_hAMPKa1: NovaScreen (NVS) Enzymatic Assay for human AMP-activated Protein Kinase, alpha 1 (AMPKa1) (AID 2283130). In a few lines:
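Recombinant human AMPKα1 activity was measured cell-free by fluorescent substrate conversion with electrophoretic mobility-shift separation, 1 h after dosing. Duplicate single-point screening was at 25 uM; actives (≥30% inhibition) were retested in concentration-response up to 50 uM.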

Assay [9] deals with human NIMA (Never In Mitosis Gene A)-Related Kinase 2 (NEK2), NEK2 (gene 4751) (UniProt P51955). The assay is described as follows: NVS_ENZ_hNEK2: NovaScreen (NVS) Enzymatic Assay for human NIMA (Never In Mitosis Gene A)-Related Kinase 2 (NEK2) (AID 2283188). In a few lines:
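Cell-free NEK2 enzyme activity after 1 h exposure, read by fluorescence with electrophoretic mobility shift separating substrate and product. Primary screen in duplicate at 25 uM; actives then run as concentration series. Loss of signal versus DMSO scored.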

The target of assay [10] is rat Monoamine Oxidase, MAO-B, Central (MAOBC), Maob (gene 25750) (UniProt P19643). In words: NVS_ENZ_rMAOBC: NovaScreen (NVS) Enzymatic Assay for rat Monoamine Oxidase, MAO-B, Central (MAOBC) (AID 2283238). Summed up:
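MAO-B activity in rat brain tissue preparation, cell-free, measured radiometrically by scintillation counting 1.17 h after dosing. Screened in duplicate at 25 uM; actives then in concentration-response up to 50 uM. Loss of signal versus DMSO scored.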

Assay [11] has as its system rat Monoamine Oxidase, MAO-A, Central (MAOAC), gene 29253. The assay is described as follows: NVS_ENZ_rMAOAC: NovaScreen (NVS) Enzymatic Assay for rat Monoamine Oxidase, MAO-A, Central (MAOAC) (AID 2283243).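 Also: potency refers to inhibition seen as signal drop below DMSO baseline.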 In a few lines: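 Inhibition of rat brain-derived MAO-A was read by scintillation counting after 1.5 h exposure. Compounds screened first at 25 uM in duplicate, then in dose series if active.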

Assay [12] addresses Norway rat Vesicular Monoamine Transporter (VMAT2), neurotransmitter transporter, Slc18a2 (gene 25549) (UniProt Q01827). In words: NVS_TR_rVMAT2: NovaScreen (NVS) Transporter Assay for Norway rat Vesicular Monoamine Transporter (VMAT2), neurotransmitter transporter (AID 2283376).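 Also: actives lower the bound radioligand signal below the DMSO level.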 In a few lines: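 Radioligand displacement binding on rat forebrain tissue preparation, filter-based scintillation read-out 1 hour after dosing. Primary screen in duplicate at 25 uM, then concentration series for actives; loss of signal versus DMSO.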

A short description of assay [13]: ATG_M_32_XSP2: Attagene TRANS-FACTORIAL Multi-Species (XSP2) HepG2 Assay for M19 Transcription Factor (Internal Marker) (AID 2283826). Summed up:
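HepG2 cells transiently transfected with GAL4-UAS reporter units; XSP2 panel included 3 nM 6-alpha-fluorotestosterone and 1.5 nM norgestrel for androgen receptor stimulation. Reporter mRNA read 24 h post-dosing by RT-PCR/capillary electrophoresis; fitted upward versus DMSO.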

Assay [14] has as its target rat CYP1A2, Cyp1a2 (gene 24297) (UniProt P04799). The assay is described as follows: NVS_ADME_rCYP1A2: NovaScreen (NVS) CYP450-related Enzyme Activity (ADME) Assay for rat CYP1A2 (AID 2283115). In a few lines: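 Cell-free recombinant rat enzyme with fluorogenic substrate, read by fluorescence intensity 1 hour after dosing. Loss of signal versus acetonitrile negative control; primary screen at 10 uM in duplicate, actives followed in concentration series.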

Assay [15] concerns the target human Acetylcholinesterase (AChE), ACHE (gene 43) (UniProt P22303). In words: NVS_ENZ_hAChE: NovaScreen (NVS) Enzymatic Assay for human Acetylcholinesterase (AChE) (AID 2283129). In a few lines:
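Cell-free colorimetric enzyme-activity assay; compounds read 0.33 hour after dosing, loss of signal vs DMSO baseline. Primary screen in duplicate at 25 uM single concentration, with active compounds retested in concentration series.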

Assay [16] deals with human Phosphatase and Tensin Homolog (PTEN), PTEN (gene 5728) (UniProt P60484). The assay is described as follows: NVS_ENZ_hPTEN: NovaScreen (NVS) Enzymatic Assay for human Phosphatase and Tensin Homolog (PTEN) (AID 2283203). In a few lines:
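Cell-free recombinant human PTEN with fluorescent substrate; product separated by electrophoretic mobility shift and read by fluorescence 1 h after dosing. Primary screen in duplicate at 25 uM, actives followed in concentration series versus DMSO.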

Assay [17] relates to rat Monoamine Oxidase, MAO-A, Peripheral (MAOAP), gene 29253. In words: NVS_ENZ_rMAOAP: NovaScreen (NVS) Enzymatic Assay for rat Monoamine Oxidase, MAO-A, Peripheral (MAOAP) (AID 2283237). In a few lines:
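Rat liver mitochondrial membranes served as the MAO-A source, with enzyme activity measured by radiometric scintillation counting 1.17 hours after dosing. Loss of signal was fitted against DMSO; primary screen used 25 uM in duplicate, follow-up used concentration series.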

Assay [18] addresses Protein deacetylase HDAC6 (Homo sapiens) (UniProt Q9UBN7). In words: NVS_ENZ_hHDAC6: NovaScreen (NVS) Enzymatic Assay for human Histone Deacetylase 6 (HDAC6) (AID 2283164). In a few lines: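 Recombinant human HDAC6 with fluorescent substrate, 1 h; product separated from substrate by electrophoretic mobility shift. Primary screen in duplicate at 25 uM; actives retested singly in concentration-response up to 50 uM, fitted relative to DMSO.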

In assay [19] the target is human Tyrosine Protein Kinase Receptor Tie-2 (Tie2), TEK (gene 7010) (UniProt Q02763). The assay is described as follows: NVS_ENZ_hTie2: NovaScreen (NVS) Enzymatic Assay for human Tyrosine Protein Kinase Receptor Tie-2 (Tie2) (AID 2283225). Summed up: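 Recombinant human Tie2 kinase activity was read cell-free by fluorescence with electrophoretic mobility shift, 1 hour after dosing. The screen used 25 uM in duplicate, then concentration-response up to 50 uM. Signal loss was scored against DMSO.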

Chain of rat Monoamine Oxidase, MAO-B, Central (MAOBC), Maob (gene 25750) (P19643 whole entry, looked up): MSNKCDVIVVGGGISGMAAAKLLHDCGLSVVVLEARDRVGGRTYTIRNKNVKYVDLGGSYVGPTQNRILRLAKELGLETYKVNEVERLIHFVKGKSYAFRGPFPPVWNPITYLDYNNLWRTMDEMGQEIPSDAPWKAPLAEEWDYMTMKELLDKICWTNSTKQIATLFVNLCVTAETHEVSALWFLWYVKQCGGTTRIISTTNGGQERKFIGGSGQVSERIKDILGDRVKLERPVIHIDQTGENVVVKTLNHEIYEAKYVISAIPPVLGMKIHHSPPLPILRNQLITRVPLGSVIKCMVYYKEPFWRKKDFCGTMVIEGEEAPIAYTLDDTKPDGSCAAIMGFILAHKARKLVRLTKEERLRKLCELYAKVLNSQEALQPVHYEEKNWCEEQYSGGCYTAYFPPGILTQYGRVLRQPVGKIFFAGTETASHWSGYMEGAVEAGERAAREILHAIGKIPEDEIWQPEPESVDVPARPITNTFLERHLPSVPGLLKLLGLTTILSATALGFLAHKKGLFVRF
Chain of Androgen receptor (Homo sapiens) (P10275 whole entry, looked up, the tested form may be a part): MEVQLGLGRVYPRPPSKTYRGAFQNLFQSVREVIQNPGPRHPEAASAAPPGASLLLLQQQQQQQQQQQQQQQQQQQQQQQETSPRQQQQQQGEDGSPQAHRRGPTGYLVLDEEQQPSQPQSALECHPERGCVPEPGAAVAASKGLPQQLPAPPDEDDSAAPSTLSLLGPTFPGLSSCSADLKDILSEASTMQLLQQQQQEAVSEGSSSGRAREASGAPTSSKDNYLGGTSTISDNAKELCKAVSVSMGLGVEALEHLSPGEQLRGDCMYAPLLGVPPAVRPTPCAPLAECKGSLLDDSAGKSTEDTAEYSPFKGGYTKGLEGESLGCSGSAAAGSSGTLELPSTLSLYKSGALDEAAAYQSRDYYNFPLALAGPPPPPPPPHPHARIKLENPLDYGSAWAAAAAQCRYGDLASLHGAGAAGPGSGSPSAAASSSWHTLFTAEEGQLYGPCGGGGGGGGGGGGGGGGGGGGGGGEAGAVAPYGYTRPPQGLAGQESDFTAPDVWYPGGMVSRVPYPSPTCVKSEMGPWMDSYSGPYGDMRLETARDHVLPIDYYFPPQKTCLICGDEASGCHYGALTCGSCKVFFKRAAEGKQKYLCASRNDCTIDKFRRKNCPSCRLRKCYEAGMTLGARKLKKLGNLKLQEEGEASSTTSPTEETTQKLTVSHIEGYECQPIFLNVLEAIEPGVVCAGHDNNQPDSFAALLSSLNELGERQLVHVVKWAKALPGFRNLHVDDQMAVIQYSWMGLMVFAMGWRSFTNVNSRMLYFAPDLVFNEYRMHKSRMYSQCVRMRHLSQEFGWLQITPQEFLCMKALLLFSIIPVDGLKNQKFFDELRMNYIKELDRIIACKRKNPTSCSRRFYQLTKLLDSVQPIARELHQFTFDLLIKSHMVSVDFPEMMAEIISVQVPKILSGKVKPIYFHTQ
Chain of rat CYP2C12, Cyp2c12 (gene 25011) (P11510 whole entry, looked up): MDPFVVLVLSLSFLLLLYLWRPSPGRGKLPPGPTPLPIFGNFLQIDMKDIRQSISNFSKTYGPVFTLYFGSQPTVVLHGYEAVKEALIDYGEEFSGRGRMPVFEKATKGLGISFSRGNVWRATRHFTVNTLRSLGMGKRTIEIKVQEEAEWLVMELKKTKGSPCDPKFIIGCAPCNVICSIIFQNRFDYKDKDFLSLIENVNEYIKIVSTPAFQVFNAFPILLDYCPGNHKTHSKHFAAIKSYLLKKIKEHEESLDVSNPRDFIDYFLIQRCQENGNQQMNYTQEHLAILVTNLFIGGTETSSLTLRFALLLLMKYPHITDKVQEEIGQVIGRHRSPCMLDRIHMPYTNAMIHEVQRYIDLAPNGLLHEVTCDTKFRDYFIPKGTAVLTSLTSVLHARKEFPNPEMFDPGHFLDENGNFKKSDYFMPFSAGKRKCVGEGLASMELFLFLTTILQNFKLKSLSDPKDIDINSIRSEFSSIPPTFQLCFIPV
Chain of human CYP2C8, CYP2C8 (gene 1558) (P10632 whole entry, looked up): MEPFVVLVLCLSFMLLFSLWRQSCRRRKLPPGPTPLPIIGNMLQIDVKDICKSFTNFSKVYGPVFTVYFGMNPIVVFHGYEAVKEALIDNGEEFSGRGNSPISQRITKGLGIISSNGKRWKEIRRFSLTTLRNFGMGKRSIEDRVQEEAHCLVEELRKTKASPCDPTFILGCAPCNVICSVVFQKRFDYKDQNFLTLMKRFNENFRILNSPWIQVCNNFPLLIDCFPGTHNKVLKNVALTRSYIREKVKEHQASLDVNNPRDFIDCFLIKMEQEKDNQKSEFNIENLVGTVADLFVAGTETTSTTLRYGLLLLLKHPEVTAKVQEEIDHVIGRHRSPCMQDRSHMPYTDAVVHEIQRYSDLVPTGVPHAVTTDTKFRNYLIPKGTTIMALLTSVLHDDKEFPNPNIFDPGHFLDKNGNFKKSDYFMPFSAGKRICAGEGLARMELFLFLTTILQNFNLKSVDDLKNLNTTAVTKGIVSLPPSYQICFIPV
Chain of human Phosphatase and Tensin Homolog (PTEN), PTEN (gene 5728) (P60484 whole entry, looked up): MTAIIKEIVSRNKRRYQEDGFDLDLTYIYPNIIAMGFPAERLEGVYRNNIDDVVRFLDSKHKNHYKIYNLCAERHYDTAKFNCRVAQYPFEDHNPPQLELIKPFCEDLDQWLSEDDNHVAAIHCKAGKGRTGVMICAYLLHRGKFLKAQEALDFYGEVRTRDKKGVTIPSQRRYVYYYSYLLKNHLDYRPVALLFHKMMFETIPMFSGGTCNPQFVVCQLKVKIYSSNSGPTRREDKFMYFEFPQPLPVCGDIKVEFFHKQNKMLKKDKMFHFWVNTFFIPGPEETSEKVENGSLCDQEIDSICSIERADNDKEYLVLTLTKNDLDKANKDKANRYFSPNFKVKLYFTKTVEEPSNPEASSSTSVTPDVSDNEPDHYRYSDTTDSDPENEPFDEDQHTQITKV
Chain of human NIMA (Never In Mitosis Gene A)-Related Kinase 2 (NEK2), NEK2 (gene 4751) (P51955 whole entry, looked up): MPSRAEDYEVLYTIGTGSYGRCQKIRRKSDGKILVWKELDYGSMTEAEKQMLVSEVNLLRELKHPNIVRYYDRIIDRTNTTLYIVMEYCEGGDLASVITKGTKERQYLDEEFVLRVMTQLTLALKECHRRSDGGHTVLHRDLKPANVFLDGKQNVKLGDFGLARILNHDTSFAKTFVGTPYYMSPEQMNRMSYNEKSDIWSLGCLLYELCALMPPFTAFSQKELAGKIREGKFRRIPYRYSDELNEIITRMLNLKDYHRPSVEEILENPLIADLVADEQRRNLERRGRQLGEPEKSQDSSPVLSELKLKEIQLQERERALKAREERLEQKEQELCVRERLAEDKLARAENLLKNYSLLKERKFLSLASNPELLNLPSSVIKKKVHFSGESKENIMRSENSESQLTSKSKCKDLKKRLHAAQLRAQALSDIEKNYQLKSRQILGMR
Chain of rat CYP1A2, Cyp1a2 (gene 24297) (P04799 whole entry, looked up): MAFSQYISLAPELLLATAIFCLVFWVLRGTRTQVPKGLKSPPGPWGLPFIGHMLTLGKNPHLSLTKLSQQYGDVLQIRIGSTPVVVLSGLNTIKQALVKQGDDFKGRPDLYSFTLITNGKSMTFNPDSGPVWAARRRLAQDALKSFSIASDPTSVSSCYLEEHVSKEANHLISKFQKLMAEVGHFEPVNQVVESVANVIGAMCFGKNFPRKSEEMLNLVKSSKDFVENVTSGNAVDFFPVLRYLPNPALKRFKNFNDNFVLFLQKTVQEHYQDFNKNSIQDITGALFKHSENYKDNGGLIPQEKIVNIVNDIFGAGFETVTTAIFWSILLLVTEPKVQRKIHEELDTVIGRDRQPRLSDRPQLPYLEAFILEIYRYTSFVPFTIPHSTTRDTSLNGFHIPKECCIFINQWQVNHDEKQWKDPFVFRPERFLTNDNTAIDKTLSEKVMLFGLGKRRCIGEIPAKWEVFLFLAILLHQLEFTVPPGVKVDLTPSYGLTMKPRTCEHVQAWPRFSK

For `FC(F)(F)C(F)(F)C(F)(F)CI`, the compound was called inactive in assay [1] and in assay [2].

With `O=C(O)C(F)(F)C(F)(F)OC(F)(F)F`, the compound was called inactive in assay [1] and in assay [2].

On to `O=P(O)(O)OCCC(F)(F)C(F)(F)C(F)(F)C(F)(F)C(F)(F)C(F)(F)F`, for which the compound was called inactive in [1] and in assay [2].

By AC50 is commonly meant the concentration at which the activity in the assay is half-maximal. With `Oc1ccc(C(c2ccc(O)cc2)C(Cl)(Cl)Cl)cc1`, the half-maximal activity concentration (AC50) in assay [3] was 0.668 µM (active); in [4], 1.06 µM (active); in assay [5], 0.615 µM (active); with rat CYP2B1, gene 24300, 9.18 µM (active); in assay [7] it was 2.7 µM (active); in [8], 19.6 µM (active). In addition, the half-maximal activity concentration (AC50) in assay [12] is 7.63 µM (active). The compound was classed as inactive in assay [6], in assay [9], in assay [10], in assay [11] and in assay [13].

Regarding `OCCCCC(F)(F)C(F)(F)C(F)(F)C(F)(F)F`, the outcome in assay [1] and in assay [2] was inactive.

Turning to `OCC(F)(F)C(F)(F)C(F)(F)C(F)(F)C(F)(F)C(F)F`, the result in assay [1] and in assay [2] was inactive.

Take `OCCCC(F)(F)C(F)(F)C(F)(F)F`: the call in assay [1] and in assay [2] was inactive.

On to `CSC(=O)c1cccc2nnsc12`, for which the half-maximal activity concentration (AC50) in [3] was 3.8 µM (active); in assay [10], 25 µM (active); in [11], 28.2 µM (active). In addition, the call in [14], in assay [15], in [16] and in [17] was inactive.

With `N#CSCSc1nc2ccccc2s1`, the AC50 in assay [3] is 2.72 µM (active); in assay [4], 4.46 µM (active); in the assay with rat CYP2B1, gene 24300, 3.96 µM (active); in assay [6] it was 5.12 µM (active); in [7] it was 0.926 µM (active); in assay [18], 25 µM (active). In addition, the values for the AC50 in assay [17] and in [11] were 25 µM (active) and 45.9 µM (active), respectively. Further, the compound was called inactive in assay [16], in [19] and in assay [10].
